# Columns and labels:
# Assay in all cases: DAPPL (digital affinity profiling via proximity ligation, sequencing); 10 mM Tris-HCl pH 7.5, 50 mM NaCl, 1 mM DTT, 4% glycerol, room temperature, 30 min; GST-TFs on glutathione beads, 16-mer random dsDNA library, 0.1% formaldehyde crosslink after washing; high values mean tight binding
# [1] = target: T1, FEV (Homo sapiens, UniProt Q99581 1-238); details: protein: recombinant; tags: N-terminal GST; dsDNA, one strand shown
# T1 sequence: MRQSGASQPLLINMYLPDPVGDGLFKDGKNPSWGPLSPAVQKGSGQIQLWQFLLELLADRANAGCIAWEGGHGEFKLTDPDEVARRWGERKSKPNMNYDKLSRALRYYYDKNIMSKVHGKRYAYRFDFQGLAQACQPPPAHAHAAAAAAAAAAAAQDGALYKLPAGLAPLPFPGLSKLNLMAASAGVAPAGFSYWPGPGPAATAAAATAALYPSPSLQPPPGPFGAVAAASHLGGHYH
# In short: (§1)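 Beads coated with glutathione captured GST-fused human transcription factors that had been expressed in yeast, and the factors were then given DNA barcodes and pooled with a tag-only sample. The pools were incubated with 200 nmole of a random double-stranded 16-mer DNA library in Tris/NaCl/DTT/glycerol buffer for 30 min at room temperature, washed, crosslinked with 0.1% formaldehyde and proximity-ligated with BsaI/T4 ligase at 37 °C for 1 h. PCR amplification and Illumina NextSeq500 sequencing came last. Binding signal is each hexamer's read frequency for a factor divided by its frequency for the tag-only sample.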
# [2] = target: ETV5 (Homo sapiens, UniProt P41161 1-510); details: protein: recombinant; tags: N-terminal GST; dsDNA, one strand shown
# In short: as §1
# [3] = target: HSF1 (Homo sapiens, UniProt Q00613 1-529); details: protein: recombinant; tags: N-terminal GST; chain copies: 3; dsDNA, one strand shown
# In short: as §1
# [4] = target: T2, SPIC (Homo sapiens, UniProt Q8N5J4 1-248); details: protein: recombinant; tags: N-terminal GST; dsDNA, one strand shown
# T2 sequence: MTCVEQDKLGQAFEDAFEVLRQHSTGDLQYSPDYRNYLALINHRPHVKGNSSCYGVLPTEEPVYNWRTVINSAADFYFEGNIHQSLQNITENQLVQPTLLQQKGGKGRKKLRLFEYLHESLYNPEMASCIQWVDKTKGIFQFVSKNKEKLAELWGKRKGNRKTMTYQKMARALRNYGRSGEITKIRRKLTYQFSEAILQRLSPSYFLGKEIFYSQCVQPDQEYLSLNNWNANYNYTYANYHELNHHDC
# In short: as §1
# [5] = target: ELF4 (Homo sapiens, UniProt Q99607 1-663); details: protein: recombinant; tags: N-terminal GST; dsDNA, one strand shown
# In short: as §1
# [6] = target: T3, ELK4 (Homo sapiens, UniProt P28324-2 1-405); details: protein: recombinant; tags: N-terminal GST; dsDNA, one strand shown
# T3 sequence: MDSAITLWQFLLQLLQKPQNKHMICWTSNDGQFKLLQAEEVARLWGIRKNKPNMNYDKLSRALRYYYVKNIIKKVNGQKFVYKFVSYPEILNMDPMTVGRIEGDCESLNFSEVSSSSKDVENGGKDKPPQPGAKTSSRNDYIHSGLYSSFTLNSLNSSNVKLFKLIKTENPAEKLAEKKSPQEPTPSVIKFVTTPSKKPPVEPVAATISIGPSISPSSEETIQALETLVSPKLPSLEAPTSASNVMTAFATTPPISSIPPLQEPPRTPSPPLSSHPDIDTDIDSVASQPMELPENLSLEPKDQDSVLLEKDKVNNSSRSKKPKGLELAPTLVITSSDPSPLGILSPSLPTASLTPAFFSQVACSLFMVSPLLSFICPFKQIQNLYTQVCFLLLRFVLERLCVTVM
# In short: as §1
# [7] = target: T4, ETV2 (Homo sapiens, UniProt O00321 1-342); details: protein: recombinant; tags: N-terminal GST; dsDNA, one strand shown
# T4 sequence: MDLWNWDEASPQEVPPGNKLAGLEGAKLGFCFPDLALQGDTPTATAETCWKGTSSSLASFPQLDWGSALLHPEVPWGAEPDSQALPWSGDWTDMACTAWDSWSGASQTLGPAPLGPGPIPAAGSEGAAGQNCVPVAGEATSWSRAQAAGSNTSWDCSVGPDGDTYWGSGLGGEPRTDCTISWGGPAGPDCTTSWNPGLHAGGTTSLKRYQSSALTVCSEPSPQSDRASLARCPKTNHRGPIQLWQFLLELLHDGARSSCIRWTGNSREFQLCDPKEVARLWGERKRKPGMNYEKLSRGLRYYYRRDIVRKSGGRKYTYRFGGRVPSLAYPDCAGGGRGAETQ
# In short: as §1
# [8] = target: T5, ELF3 (Homo sapiens, UniProt P78545 1-371); details: protein: recombinant; tags: N-terminal GST; dsDNA, one strand shown
# T5 sequence: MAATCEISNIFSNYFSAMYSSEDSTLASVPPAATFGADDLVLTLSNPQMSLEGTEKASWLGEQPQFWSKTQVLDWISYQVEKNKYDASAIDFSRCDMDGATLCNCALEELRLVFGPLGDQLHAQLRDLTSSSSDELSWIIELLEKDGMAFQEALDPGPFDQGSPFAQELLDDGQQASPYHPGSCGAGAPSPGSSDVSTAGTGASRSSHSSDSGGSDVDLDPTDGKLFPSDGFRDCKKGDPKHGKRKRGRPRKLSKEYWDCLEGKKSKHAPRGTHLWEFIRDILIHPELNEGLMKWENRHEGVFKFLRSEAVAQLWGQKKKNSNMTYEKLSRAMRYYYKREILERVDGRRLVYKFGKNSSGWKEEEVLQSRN
# In short: as §1
# [9] = target: CRX (Homo sapiens, UniProt O43186 1-299); details: protein: recombinant; tags: N-terminal GST; dsDNA, one strand shown
# In short: as §1
# [10] = target: ETV1 (Homo sapiens, UniProt P50549 1-477); details: protein: recombinant; tags: N-terminal GST; dsDNA, one strand shown
# In short: as §1
# [11] = target: T6, ERF (Homo sapiens, UniProt P50548 1-548); details: protein: recombinant; tags: N-terminal GST; dsDNA, one strand shown
# T6 sequence: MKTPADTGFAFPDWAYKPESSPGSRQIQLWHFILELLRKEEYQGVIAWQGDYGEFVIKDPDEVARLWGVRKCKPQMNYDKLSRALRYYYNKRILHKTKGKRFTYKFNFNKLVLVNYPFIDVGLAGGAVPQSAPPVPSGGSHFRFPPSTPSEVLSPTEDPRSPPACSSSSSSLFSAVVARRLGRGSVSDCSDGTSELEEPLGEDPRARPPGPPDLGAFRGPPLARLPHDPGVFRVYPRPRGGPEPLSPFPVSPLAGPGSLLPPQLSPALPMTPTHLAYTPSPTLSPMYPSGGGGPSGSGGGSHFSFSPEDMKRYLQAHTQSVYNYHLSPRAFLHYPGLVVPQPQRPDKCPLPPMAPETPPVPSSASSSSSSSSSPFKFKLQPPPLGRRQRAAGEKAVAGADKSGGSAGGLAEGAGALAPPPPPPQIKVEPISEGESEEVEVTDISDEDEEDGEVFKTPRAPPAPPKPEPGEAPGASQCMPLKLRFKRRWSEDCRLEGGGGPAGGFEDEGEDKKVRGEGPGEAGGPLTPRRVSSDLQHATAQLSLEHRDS
# In short: as §1
# [12] = target: T7, ETV3L (Homo sapiens, UniProt Q6ZN32 1-361); details: protein: recombinant; tags: N-terminal GST; dsDNA, one strand shown
# T7 sequence: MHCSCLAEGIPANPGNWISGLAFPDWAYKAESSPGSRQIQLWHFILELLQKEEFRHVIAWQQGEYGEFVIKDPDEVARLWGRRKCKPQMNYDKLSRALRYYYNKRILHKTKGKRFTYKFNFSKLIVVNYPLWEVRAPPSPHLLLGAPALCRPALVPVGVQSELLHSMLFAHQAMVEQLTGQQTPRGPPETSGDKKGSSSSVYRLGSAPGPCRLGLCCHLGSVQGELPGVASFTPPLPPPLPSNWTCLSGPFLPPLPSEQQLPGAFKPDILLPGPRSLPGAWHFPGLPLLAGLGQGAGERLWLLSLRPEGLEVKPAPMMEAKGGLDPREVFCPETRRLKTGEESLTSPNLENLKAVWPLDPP
# In short: as §1
# [13] = target: T8, ETS2 (Homo sapiens, UniProt P15036 1-469); details: protein: recombinant; tags: N-terminal GST; dsDNA, one strand shown
# T8 sequence: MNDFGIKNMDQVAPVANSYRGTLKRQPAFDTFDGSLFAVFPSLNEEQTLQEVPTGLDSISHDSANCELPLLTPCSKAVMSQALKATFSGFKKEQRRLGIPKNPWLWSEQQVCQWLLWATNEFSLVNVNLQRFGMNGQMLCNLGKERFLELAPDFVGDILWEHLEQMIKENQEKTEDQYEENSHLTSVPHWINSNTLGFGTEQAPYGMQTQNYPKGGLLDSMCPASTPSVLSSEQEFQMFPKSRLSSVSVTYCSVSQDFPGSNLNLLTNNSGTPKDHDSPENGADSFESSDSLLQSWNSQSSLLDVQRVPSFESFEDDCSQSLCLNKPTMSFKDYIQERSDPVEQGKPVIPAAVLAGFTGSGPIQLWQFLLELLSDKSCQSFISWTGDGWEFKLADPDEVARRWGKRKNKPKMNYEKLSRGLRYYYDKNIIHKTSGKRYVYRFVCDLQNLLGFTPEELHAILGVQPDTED
# In short: as §1
# [14] = target: T9, SPDEF (Homo sapiens, UniProt O95238 1-335); details: protein: recombinant; tags: N-terminal GST; dsDNA, one strand shown
# T9 sequence: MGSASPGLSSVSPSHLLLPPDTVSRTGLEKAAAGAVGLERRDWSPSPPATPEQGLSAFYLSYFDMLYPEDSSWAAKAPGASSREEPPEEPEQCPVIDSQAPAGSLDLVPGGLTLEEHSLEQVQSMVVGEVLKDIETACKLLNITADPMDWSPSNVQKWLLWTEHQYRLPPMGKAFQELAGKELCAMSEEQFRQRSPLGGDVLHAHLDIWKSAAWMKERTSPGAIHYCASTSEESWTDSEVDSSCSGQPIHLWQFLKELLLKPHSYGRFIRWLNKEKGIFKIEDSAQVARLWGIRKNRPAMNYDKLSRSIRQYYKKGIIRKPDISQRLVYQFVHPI
# In short: as §1
# [15] = target: T10, ETV7 (Homo sapiens, UniProt Q9Y603 1-341); details: protein: recombinant; tags: N-terminal GST; dsDNA, one strand shown
# T10 sequence: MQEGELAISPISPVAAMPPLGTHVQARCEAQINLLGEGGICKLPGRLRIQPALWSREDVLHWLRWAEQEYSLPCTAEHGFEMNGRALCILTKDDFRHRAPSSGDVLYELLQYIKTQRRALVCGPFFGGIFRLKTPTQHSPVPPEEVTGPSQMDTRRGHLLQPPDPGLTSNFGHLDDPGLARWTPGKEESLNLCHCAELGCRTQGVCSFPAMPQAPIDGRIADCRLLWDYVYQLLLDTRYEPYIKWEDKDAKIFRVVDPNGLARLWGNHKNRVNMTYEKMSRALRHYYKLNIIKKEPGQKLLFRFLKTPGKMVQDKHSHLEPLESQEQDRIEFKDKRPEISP
# In short: as §1
# [16] = target: T11, ELF5 (Homo sapiens, UniProt Q9UKW6-2 1-255); details: protein: recombinant; tags: N-terminal GST; dsDNA, one strand shown
# T11 sequence: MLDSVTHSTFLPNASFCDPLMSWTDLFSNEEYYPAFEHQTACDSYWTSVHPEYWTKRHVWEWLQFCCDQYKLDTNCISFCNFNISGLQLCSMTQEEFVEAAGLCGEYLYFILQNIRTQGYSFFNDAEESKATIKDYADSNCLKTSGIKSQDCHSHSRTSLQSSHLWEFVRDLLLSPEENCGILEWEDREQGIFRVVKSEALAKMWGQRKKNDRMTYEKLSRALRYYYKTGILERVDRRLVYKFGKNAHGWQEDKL
# In short: as §1
# [17] = target: T12, ETV3 (Homo sapiens, UniProt P41162-2 1-143); details: protein: recombinant; tags: N-terminal GST; dsDNA, one strand shown
# T12 sequence: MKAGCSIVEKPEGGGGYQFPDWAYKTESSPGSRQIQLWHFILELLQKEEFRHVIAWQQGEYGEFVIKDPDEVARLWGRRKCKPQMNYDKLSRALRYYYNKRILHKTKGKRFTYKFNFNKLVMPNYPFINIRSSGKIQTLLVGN
# In short: as §1
# [18] = target: ETV6 (Homo sapiens, UniProt P41212 1-452); details: protein: recombinant; tags: N-terminal GST; dsDNA, one strand shown
# In short: as §1
# Sequence of ETV5 (P41161 whole entry): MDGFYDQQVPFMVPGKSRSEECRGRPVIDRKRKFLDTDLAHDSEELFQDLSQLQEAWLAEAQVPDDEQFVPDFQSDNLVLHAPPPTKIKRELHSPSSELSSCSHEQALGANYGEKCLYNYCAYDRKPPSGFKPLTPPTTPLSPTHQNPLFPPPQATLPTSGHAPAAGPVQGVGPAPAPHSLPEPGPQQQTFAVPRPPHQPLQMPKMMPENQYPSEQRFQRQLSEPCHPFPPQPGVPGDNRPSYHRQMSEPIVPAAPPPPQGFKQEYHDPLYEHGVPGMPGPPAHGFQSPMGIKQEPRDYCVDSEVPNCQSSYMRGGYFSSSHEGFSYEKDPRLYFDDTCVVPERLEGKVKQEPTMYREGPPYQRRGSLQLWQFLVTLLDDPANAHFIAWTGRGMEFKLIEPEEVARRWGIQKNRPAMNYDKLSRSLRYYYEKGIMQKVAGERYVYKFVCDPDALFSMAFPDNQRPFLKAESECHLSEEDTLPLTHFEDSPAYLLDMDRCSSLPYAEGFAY
# Sequence of CRX (O43186 whole entry): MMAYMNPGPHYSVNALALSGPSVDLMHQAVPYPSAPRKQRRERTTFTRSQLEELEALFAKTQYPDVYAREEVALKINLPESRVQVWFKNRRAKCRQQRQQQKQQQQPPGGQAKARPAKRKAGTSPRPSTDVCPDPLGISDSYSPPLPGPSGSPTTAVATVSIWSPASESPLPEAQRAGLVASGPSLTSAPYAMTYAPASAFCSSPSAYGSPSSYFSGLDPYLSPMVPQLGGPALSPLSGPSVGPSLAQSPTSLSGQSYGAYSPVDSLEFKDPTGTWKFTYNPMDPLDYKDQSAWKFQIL
# Sequence of ELF4 (Q99607 whole entry): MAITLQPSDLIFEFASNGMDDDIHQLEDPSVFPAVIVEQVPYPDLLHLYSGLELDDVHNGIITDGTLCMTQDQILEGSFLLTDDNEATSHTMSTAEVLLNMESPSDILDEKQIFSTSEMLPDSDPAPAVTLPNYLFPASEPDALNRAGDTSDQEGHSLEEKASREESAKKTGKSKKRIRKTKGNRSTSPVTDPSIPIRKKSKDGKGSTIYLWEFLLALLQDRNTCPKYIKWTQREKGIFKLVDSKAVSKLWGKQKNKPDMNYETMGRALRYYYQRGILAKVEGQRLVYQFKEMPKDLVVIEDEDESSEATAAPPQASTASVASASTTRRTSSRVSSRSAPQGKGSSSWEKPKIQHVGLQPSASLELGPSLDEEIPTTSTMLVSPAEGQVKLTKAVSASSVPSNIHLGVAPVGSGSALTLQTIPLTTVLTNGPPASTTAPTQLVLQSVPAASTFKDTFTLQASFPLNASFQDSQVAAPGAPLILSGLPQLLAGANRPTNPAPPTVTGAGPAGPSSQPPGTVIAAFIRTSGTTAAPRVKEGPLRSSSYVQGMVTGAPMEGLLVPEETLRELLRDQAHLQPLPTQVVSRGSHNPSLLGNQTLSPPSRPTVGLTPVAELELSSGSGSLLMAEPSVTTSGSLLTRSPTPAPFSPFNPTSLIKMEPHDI
# Sequence of ETV6 (P41212 whole entry): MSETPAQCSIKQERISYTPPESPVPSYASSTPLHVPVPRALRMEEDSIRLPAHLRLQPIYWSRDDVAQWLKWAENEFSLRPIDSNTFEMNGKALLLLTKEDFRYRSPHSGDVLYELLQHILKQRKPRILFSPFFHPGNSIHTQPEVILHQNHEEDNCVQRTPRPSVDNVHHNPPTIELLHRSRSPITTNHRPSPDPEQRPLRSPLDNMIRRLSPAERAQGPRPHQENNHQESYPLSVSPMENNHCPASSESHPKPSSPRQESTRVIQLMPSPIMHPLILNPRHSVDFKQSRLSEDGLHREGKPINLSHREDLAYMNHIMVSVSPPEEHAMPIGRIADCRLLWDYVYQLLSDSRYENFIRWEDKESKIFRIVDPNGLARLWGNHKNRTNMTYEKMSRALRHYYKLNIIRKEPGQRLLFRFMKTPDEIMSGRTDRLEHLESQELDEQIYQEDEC
# Sequence of ETV1 (P50549 whole entry): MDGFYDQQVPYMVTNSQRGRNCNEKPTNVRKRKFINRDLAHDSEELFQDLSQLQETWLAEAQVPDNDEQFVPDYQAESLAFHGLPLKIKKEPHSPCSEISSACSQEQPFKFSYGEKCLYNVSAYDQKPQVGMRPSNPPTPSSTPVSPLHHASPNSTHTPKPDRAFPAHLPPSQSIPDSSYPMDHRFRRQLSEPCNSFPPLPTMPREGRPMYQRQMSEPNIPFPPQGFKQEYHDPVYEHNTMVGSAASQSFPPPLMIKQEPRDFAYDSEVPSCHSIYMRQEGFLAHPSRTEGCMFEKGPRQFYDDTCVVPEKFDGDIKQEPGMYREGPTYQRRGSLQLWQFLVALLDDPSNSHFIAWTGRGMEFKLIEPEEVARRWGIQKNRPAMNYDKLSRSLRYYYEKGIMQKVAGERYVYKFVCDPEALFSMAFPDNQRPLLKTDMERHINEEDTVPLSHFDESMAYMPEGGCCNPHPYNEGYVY
# Sequence of HSF1 (Q00613 whole entry): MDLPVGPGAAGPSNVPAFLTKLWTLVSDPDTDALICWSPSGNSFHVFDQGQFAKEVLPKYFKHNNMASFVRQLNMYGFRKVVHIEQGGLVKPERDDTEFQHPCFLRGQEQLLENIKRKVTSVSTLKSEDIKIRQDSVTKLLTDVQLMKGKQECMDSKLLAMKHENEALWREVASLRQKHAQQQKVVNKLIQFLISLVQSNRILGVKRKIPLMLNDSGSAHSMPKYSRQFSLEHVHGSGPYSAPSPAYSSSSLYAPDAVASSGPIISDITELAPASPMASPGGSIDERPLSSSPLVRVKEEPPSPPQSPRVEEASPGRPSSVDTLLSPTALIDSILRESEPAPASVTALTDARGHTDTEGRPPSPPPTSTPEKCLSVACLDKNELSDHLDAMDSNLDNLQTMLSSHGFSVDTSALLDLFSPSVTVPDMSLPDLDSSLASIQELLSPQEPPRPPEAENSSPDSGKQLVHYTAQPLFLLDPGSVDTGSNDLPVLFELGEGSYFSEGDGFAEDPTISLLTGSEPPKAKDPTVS
sequence,measurement,setting,value
TTCCCC,binding signal,[1],"1.64 fold enrichment (6-mer frequency, TF over GST control)"
same,binding signal,[2],"1.71 fold enrichment (6-mer frequency, TF over GST control)"
same,binding signal,[3],"1.42 fold enrichment (6-mer frequency, TF over GST control)"
same,binding signal,[4],"1.87 fold enrichment (6-mer frequency, TF over GST control)"
same,binding signal,[5],"1.78 fold enrichment (6-mer frequency, TF over GST control)"
same,binding signal,[6],"1.48 fold enrichment (6-mer frequency, TF over GST control)"
same,binding signal,[7],"1.8 fold enrichment (6-mer frequency, TF over GST control)"
same,binding signal,[8],"1.64 fold enrichment (6-mer frequency, TF over GST control)"
same,binding signal,[9],"1.44 fold enrichment (6-mer frequency, TF over GST control)"
same,binding signal,[10],"1.69 fold enrichment (6-mer frequency, TF over GST control)"
same,binding signal,[11],"1.46 fold enrichment (6-mer frequency, TF over GST control)"
same,binding signal,[12],"1.69 fold enrichment (6-mer frequency, TF over GST control)"
same,binding signal,[13],"1.64 fold enrichment (6-mer frequency, TF over GST control)"
same,binding signal,[14],"1.43 fold enrichment (6-mer frequency, TF over GST control)"
same,binding signal,[15],"1.43 fold enrichment (6-mer frequency, TF over GST control)"
same,binding signal,[16],"2.17 fold enrichment (6-mer frequency, TF over GST control)"
same,binding signal,[17],"1.89 fold enrichment (6-mer frequency, TF over GST control)"
same,binding signal,[18],"1.73 fold enrichment (6-mer frequency, TF over GST control)"
